Assay results: ChEMBL document CHEMBL4513146, “CO-ADD screening of Karazin Kharkiv National University (Ukraine) compounds”
Potency and affinity values are given separately.

Tests used:
[1] = tested on: Staphylococcus aureus; settings: Concentration 32 ug.mL-1;; ASSAY_TEST Inhibition of Bacterial Growth; detection method Absorption (OD600); MEDIA CAMHB; plate type 384well; NBS; CORNING #3640; time 18 hr
[2] = tested on: Escherichia coli; settings: Concentration 32 ug.mL-1;; ASSAY_TEST Inhibition of Bacterial Growth; detection method Absorption (OD600); MEDIA CAMHB; plate type 384well; NBS; CORNING #3640; time 18 hr

SMILES	Inhibition [1] [%]	Inhibition [2] [%]
O=C(CSc1nnc2c(=O)n(-c3ccccc3)ccn12)c1ccc(F)cc1	16.24	-2
O=c1c2sccc2n2c(=O)n(Cc3c(F)cccc3Cl)nc2n1Cc1cccs1	6.51	0.39
Cc1nnc2c(=O)n(CC(=O)Nc3cccc(F)c3)c3ccccc3n12	14.13	2.22
COc1ccc(NC(=O)Cn2nc3c4cc(-c5cc(C)ccc5C)nn4ccn3c2=O)c(OC)c1	3.39	3.2
CCOC(=O)c1cccc(NC(=O)Cn2nc3c(Oc4cccc(C)c4C)nccn3c2=O)c1	-16.27	-3.26
O=C(CSc1nnc2c(=O)n(-c3ccc(Br)cc3)ccn12)c1ccc(F)cc1	0.43	-3.19
COc1cc(NC(=O)Cn2nc3c(Oc4ccccc4)nccn3c2=O)cc(OC)c1OC	13.24	1.16
O=C(Cn1nc2ccc(SCc3ccc(Cl)cc3)nn2c1=O)NCc1ccccc1	7.82	-9.37
CCCCc1ccc(NC(=O)CSc2nc3ccccc3n3c(C(C)C)nnc23)cc1	-8.95	-2.74
Cc1ccc(N(CC(=O)OC(C)(C)C)S(=O)(=O)c2cccn3cnnc23)cc1	15.19	-3.99
COc1ccc(-c2noc(Cn3nc4ccc(-c5ccccc5)nn4c3=O)n2)cc1OC	7.44	-3.1
CCc1nnc2c(SCC(=O)Nc3ccc4c(c3)OCCO4)nc3ccccc3n12	-7.96	3.84
COc1cccc(-n2ccn3c(SCc4cccc(C(F)(F)F)c4)nnc3c2=O)c1	7.34	-9.08
CCc1ccc(NC(=O)Cn2nc3cc(C)nc(Nc4ccc(F)c(C)c4)n3c2=O)cc1	4.65	-6.45
CC(C)c1nnc2c(=O)n(CC(=O)Nc3ccc(Cl)cc3)c3ccccc3n12	11.52	1.04
CCc1nnc2c(S(=O)(=O)N(Cc3cc(F)cc(F)c3)c3ccccc3)cccn12	7.38	-4.8
CCc1nnc2ccc(S(=O)(=O)N(Cc3ccccc3)c3ccccc3)cn12	5.6	-2.89
Cc1ccc(CNC(=O)Cn2nc3c(Oc4ccccc4C)nccn3c2=O)cc1	5.58	-1.39
O=C(Cn1nc2ccc(Sc3cccc(F)c3)nn2c1=O)Nc1ccc2c(c1)OCCO2	11.29	-2.18
COc1cccc(CN(c2ccc(F)c(F)c2)S(=O)(=O)c2ccc3nncn3c2)c1	-3.79	-13.18
COc1ccccc1-n1ccn2c(SCc3ccc(Cl)cc3)nnc2c1=O	7.4	-9
CCc1cccc(NC(=O)Cn2nc3ccc(SC(C)(C)C)nn3c2=O)c1	9.57	-1.32
CCCCOc1ccc(-c2cc3c4nnc(SCC(=O)Nc5ccc(OC)cc5)n4ccn3n2)cc1	-5.31	-9.08
Cc1cc(C)c(NC(=O)Cn2nc3c4cc(-c5ccc(F)cc5)nn4ccn3c2=O)c(C)c1	12.62	1.69

SMILES	Inhibition [1] [%]	Inhibition [2] [%]
Cc1ccc(NC(=O)Cn2nc3c(Oc4ccccc4C)nccn3c2=O)cc1F	8.06	-0.85
O=C(Cn1nc2ccc(-c3ccc(Cl)cc3)nn2c1=O)N1CCN(c2ccccc2)CC1	-1.88	-5.05
O=S(=O)(c1ccc2nncn2c1)N(Cc1cccc(F)c1)c1ccc2c(c1)OCCO2	1.17	-4.29
COc1ccc(NC(=O)CSc2nnc3c(=O)n(-c4ccccc4)ccn23)cc1	-4.77	-6.17
COc1cc(OC)c(NC(=O)Cn2nc3ccc(Sc4cccc(F)c4)nn3c2=O)cc1Cl	4.57	-1.59
COc1ccc(NC(=O)Cn2nc3ccc(SC4CCCCC4)nn3c2=O)cc1OC	3.6	-2.79
Cc1ccc(NC(=O)Cn2nc3c(SCc4ccc(Cl)cc4)nccn3c2=O)cc1F	5.52	0.08
Cc1cc(C)c(NC(=O)CSc2nc3ccccc3n3c(C)nnc23)c(C)c1	9.68	-6.86
CCc1ccccc1Sc1nccn2c(=O)n(CC(=O)Nc3cc(C)ccc3C)nc12	15.04	0.5
COc1ccc(-c2cc3c4nnc(CCC(=O)NCc5ccc(OC)c(OC)c5)n4ccn3n2)cc1	6.96	-5.17
CCc1nnc2c(S(=O)(=O)N(Cc3cc(F)cc(F)c3)c3ccc(F)cc3)cccn12	-5.33	-11.24
CC(C)c1nnc2c(=O)n(CC(=O)Nc3cccc(F)c3)c3ccccc3n12	22.23	3.96
COc1ccc(-c2cc3c4nnc(SCC(=O)N(C)c5ccccc5)n4ccn3n2)cc1	-6.7	-0.99
O=C(CCc1nnc2ccc(-c3ccc(Cl)cc3)nn12)NCc1ccc(F)cc1Cl	11.56	-1.56
COc1ccc(-c2nc(CSc3nc4ccccc4n4c(C(C)C)nnc34)c(C)o2)cc1	-9.17	-2.62
CCc1nnc2c(SCC(=O)NCc3ccccc3Cl)nc3ccccc3n12	4.41	-6.59
O=S(=O)(c1ccc2nncn2c1)N(Cc1ccc(F)cc1)c1ccc(F)c(F)c1	-11.56	-13.53
COc1ccc(C(=O)CSc2nnc3c(=O)n(-c4ccc(F)cc4)ccn23)cc1	13.68	-0.44
CCOc1ccc(-n2ccn3c(SC(C)C(=O)Nc4ccc5c(c4)OCCO5)nnc3c2=O)cc1 (centres undefined)	14.02	0.39
COc1cccc(NC(=O)Cn2nc3c4c5c(sc4ncn3c2=O)CCCC5)c1	2.27	-1.99
Cc1nnc2c(=O)n(CC(=O)NC3CCCC3)c3ccccc3n12	4.23	-6.29
CSc1ccc(CNC(=O)Cn2nc3c(Oc4cccc(C)c4C)nccn3c2=O)cc1	11.62	2.94
COC(=O)c1ccc(NC(=O)CSc2nc3ccccc3n3c(C(C)C)nnc23)cc1	12.04	-0.7
Cc1ccc(Cl)cc1NC(=O)CSc1nc2ccccc2n2c(C)nnc12	-8.21	-3.62

SMILES	Inhibition [1] [%]	Inhibition [2] [%]
COc1ccc(NC(=O)Cn2nc3c4cc(-c5ccc(Cl)cc5)nn4ccn3c2=O)c(OC)c1	9.6	5.1
O=c1n(Cc2ccc3c(c2)OCO3)nc2c(S(=O)(=O)N3CCCC3)cccn12	0.67	-7.1
Cc1cccc(NC(=O)Cn2nc3nc(N4CCCCCC4)ccn3c2=O)c1C	7.24	-2.03
CCCCn1c(=O)c2sccc2n2c(=O)n(CC(=O)N3CCCC(C(=O)OCC)C3)nc12 (centres undefined)	0.89	-5.26
Cc1ccc(CNC(=O)CSc2nnc3c4cc(-c5ccc(F)cc5)nn4ccn23)cc1	12.38	-2.28
COc1cccc(CN(c2cccc(C)c2)S(=O)(=O)c2ccc3nnc(C)n3c2)c1	1.31	-6.19
O=C(Cn1nc2c(N3CCOCC3)nccn2c1=O)NCc1cccc(C(F)(F)F)c1	16.25	-1.74
CCc1ccccc1Sc1nccn2c(=O)n(CC(=O)Nc3ccc(C)cc3)nc12	2.48	-9.52
COc1ccccc1NC(=O)Cn1nc2c3cc(-c4ccc(Cl)cc4)nn3ccn2c1=O	5.68	-3.99
Cc1ccc(-c2nc(CSc3nc4ccccc4n4c(C(C)C)nnc34)c(C)o2)cc1	-8.56	-6.52
CCCCn1c(=O)c2sccc2n2c(=O)n(CC(=O)c3ccc(OC)c(OC)c3)nc12	13.6	0.21
CCCCc1ccc(NC(=O)Cn2nc3c(N4CCSCC4)nc4ccccc4n3c2=O)cc1	10.09	1.07
Cc1cc2nn(CC(=O)Nc3cc(F)ccc3F)c(=O)n2c(Nc2ccc(C)c(F)c2)n1	0.88	-8.4
CC(C)c1ccc(N(Cc2ccc(Cl)cc2)S(=O)(=O)c2cccn3cnnc23)cc1	8.06	3.76
O=C(Cn1nc2c3cc(-c4ccc(Cl)cc4)nn3ccn2c1=O)NC1CCCC1	-0.6	-3.32
COc1cccc(-n2ccn3c(SCc4cccc(F)c4)nnc3c2=O)c1	11.5	-8.02
Cc1ccc(Oc2nccn3c(=O)n(CC(=O)Nc4ccc(C)cc4Cl)nc23)cc1	6.09	0.24
O=C(Cn1nc2ccc(-c3ccc(Cl)cc3)nn2c1=O)N1CCN(c2ccccc2F)CC1	9.33	-0.1
Cc1ccc(NC(=O)Cn2nc3c(Sc4ccccc4)nccn3c2=O)c(Br)c1	-10.94	-14.81
Cc1ccc(NC(=O)Cn2nc3c4cc(-c5ccc(Cl)cc5)nn4ccn3c2=O)cc1C	10.49	3.51
COc1ccc(-c2cc3c4nnc(SCC(=O)Nc5cccc(C#N)c5)n4ccn3n2)cc1	1.06	-0.96
O=c1c2sccc2n2c(SCc3cccc(C(F)(F)F)c3)nnc2n1Cc1ccc(F)cc1	9.81	-1.38
Cc1ccc(NC(=O)Cn2nc3ccc(SC(C)(C)C)nn3c2=O)cc1C	-0.92	2.46
CCc1nnc2c(S(=O)(=O)N(Cc3cccc(F)c3)c3ccc(C)c(C)c3)cccn12	17.57	2.28
